# This is a sample that favours compounds with a hit; in the whole collection about 8% have one here.
# SARS PLpro yeast – SARS-CoV PLP inhibition in yeast | Potency, µM (series often up to 32.9 µM), inactives show at the top dose activity, positive = growth rescue, actives largely listed as activators | S. cerevisiae expressing SARS-CoV PLpro, growth rescue | AID 485353 | hit rate 0.19% among 330,000; calls by dose curve; further: potency means the concentration at half of the fitted maximal effect; 0% is about no effect; nearly all actives have a fitted effect of over 55% in size
# LASV entry inh – blocks Lassa virus binding to or entry into cells; Lassa virus pseudotype entry inhibition, cell reporter; Potency, µM (doses to about 37.9 µM), inactives show at the highest dose activity change, negative = inhibition, usual class: inhibitors; hit rate 1.2% among 300,000; calls by dose curve; tested in HEK293 cells; further: potency means the concentration at half of the fitted maximal effect; on the % scale 0 is the no-effect control and ±100 the full control effect; nearly all actives have a fitted effect of over 50% in size
# FMDV inh – foot and mouth disease virus antiviral activity; FMDV antiviral cell-based qHTS; Potency, µM (doses to about 57.9 µM), inactives show at the highest dose activity change, negative = inhibition, hits mostly inhibitors; hit rate 1.2% among 410,000; calls by dose curve; tested in HEK293T cells; further: read-out not given here; potency means the concentration at half of the fitted maximal effect; on the % scale 0 is the no-effect control and ±100 the full control effect; nearly all actives have a fitted effect of over 45% in size
# MARV entry inh – inhibitors of Marburg virus binding or cell entry | Marburg virus pseudotyped entry inhibition, cell reporter | Potency, µM (doses to about 37.8 µM), inactives show top-dose activity change, negative = inhibition, most hits filed as inhibitors | hit rate 1.8% among 300,000 | AID 540276; calls by dose curve; tested in HEK293 cells; further: potency means the concentration at half of the fitted maximal effect; on the % scale 0 is the no-effect control and ±100 the full control effect
# HCV inhibitor – HCV inhibition; Potency, µM (series often up to 41.8 µM), without a hit: top-dose activity change, negative = inhibition, usual class: inhibitors; AID 651820; Huh7.5.1 HCVcc-Cre infection, luciferase reporter, 44 h; hit rate 3.4% among 340,000; active means well fitted inhibition curve with a large enough effect; inconclusive means small, poorly fitted or top-dose-only effect, or another doubt; inactive means no such curve, though single readings can be large or run the other way; further: potency means the concentration at half of the fitted maximal effect; on the % scale 0 is the no-effect control and ±100 the full control effect
#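 A cell-based infection assay in which seeded cells (1,000 per well) receive test compound after 4 h, are inoculated with HCVcc-Cre at approximately 0.5 moi, and are incubated 44 h before luminescence detection.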
# HCMV antiviral – inhibitors of human cytomegalovirus; HFF cells, HCMV-luciferase reporter, 72 h; active compounds read low; activity change, negative = inhibition, % at 57.5 µM; hit rate 4.5% among 410,000; AID 1259415; in the data active means activity change below about -60%; inconclusive means no clear call, values can overlap the other calls; inactive means above about -39%; further: on the % scale 0 is the no-effect control and ±100 the full control effect
#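 Two compound doses tested in HFFs infected with HCMV-luciferase, MOI 1 PFU/cell, 72 h at 37C. Lysate luminescence read with OneGlo; data normalized against buffer-only and 10uM Salinomycin inhibitor controls.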
# * = called active by the depositor; ? = inconclusive; · = no result given; ! = a repeat was not active; [ ] = remark or other dose.
SMILES,SARS PLpro yeast,LASV entry inh,FMDV inh,MARV entry inh,HCV inhibitor,HCMV antiviral
O=c1[nH]c(=O)n(Cc2ccccc2Cl)c(O)c1/C=C1/C=CC=N1,-4.1%,?,-29.0%,?,-5.9%,-88.8*
COc1ccc(S(=O)(=O)N2CCN(CC(=O)Nc3cc(Cl)ccc3Cl)CC2)cc1,0.3%,-3.3%,-10.2%,?,-14.6%,-71.5*
Cc1ccc(NCc2cccn2-c2nnc(N3CCC(C(=O)NCc4ccc(F)cc4)CC3)s2)cc1,·,·,-21.5%,?,·,-78.5*
O=C(CSc1ncc(S(=O)(=O)c2ccc(Cl)cc2)c(=O)[nH]1)Nc1ccc2c(c1)OCCO2,·,·,-8.9%,1.8%[46.1 µM],·,4.0
COc1ccc(CN2CCN(Cc3ccc4ccccc4c3)CC2)cc1OC,2.7%,?,?,?,?,-64.9*
COC(=O)c1cc2sccc2n1Cc1nc(-c2ccc(Cl)cc2)oc1C,-3.7%,1.0%,-6.2%,?,16.9%,3.7
c1ccc(CNc2ncnc3ccc(-c4ccc5c(c4)OCO5)cc23)cc1,·,·,3.2%,·,·,·
CS(=O)(=O)N(CC(=O)NCC1CCCO1)c1ccc(F)c(Cl)c1 (stereo not given),7.8%,-11.5%,-13.8%,0.0%,2.8%,-60.4*
O=C(CNCCc1ccc(Cl)cc1)Nc1ccc(C(=O)N2CCCCC2)cc1,0.1%,?,-15.6%,11.2µM*,11.1%,?
O=C1c2cccc3cc(Br)cc(c23)C(=O)N1Nc1ccc(Br)cc1,-9.3%,2.5%,5.8%,?,?,-33.4
CCCCC(=O)NC(c1ccc(OC)cc1)c1ccc2cccnc2c1O (stereo not given),·,·,-19.3%,·,·,-98.4*
O=C(NN=Cc1ccc(N(CCCl)CCCl)cc1)C(=O)c1c[nH]c2ccccc12,·,6.31µM*,1.5%,4.47µM*,?,-20.6
COc1ccccc1C(=O)N1CCN(CCc2ccccc2)CC1,-4.0%,1.5%,4.9%,12.2%,10.8%,9.3
COc1ccc(-c2csc(Nc3ccccc3)[n+]2CC(O)c2ccc([N+](=O)[O-])cc2)cc1 (stereo not given),-1.1%,·,?,·,8.91µM*,7.6
Cc1cc(C)cc(NC(=O)Nc2cc(S(=O)(=O)N(C)C)ccc2C)c1,-0.7%,12.6µM*,-23.3%,?,?,-3.6
CN(C)c1ncc(C2=C(Cl)C(=O)C(N3CCCC3)=C(Cl)C2=O)s1,·,?,?,?,7.94µM*,-63.7*
CC1CCC(C(C)C)[C@H](O)C1 (stereo not given in full),·,·,-7.7%,·,·,·
O=C1C=CC(=O)N1CCNc1ncc(C(F)(F)F)cc1Cl,-5.0%,?,31.6µM*,?,?,-95.5*
O=C(c1ccc(S(=O)(=O)c2cccc(Cl)c2)c([N+](=O)[O-])c1)N1CCN(c2ccccn2)CC1,-4.2%,?,15.8µM*,7.08µM*,?,-78.0*
O=C(Nc1nnc(S(=O)(=O)N2CCCc3ccccc32)s1)c1ccccc1,·,?,-0.4%,·,·,2.4
O=[N+]([O-])c1ccc2c3n([n+]([O-])c2c1)CCN=C3c1ccc(Cl)cc1,2.5%,·,9.3%,·,?,-1.8
Cc1ccc(C(=O)c2no[n+]([O-])c2C(=O)c2ccc(C)cc2)cc1,-139.1%,-14.7%[46.1 µM],?,8.8%,?,-98.5*
O=C(CCS(=O)(=O)Cc1ccccc1)Nc1ncc([N+](=O)[O-])s1,0.8%,8.1%[46.1 µM],42.2%,?,?,-96.0*
CC(C)(C)CC(=O)Nc1cc2c3c(c1)CC(=O)N3CCC2,-2.0%,·,1.2%,·,12.2%,-2.5
CCOC(=O)N1CCN(S(=O)(=O)c2ccc(C(=O)N(CCCN(C)C)c3nc4ccc(CC)cc4s3)cc2)CC1,-3.2%,-41.6%[46.1 µM],-7.3%,?,?,-62.1*
SMILES,SARS PLpro yeast,LASV entry inh,FMDV inh,MARV entry inh,HCV inhibitor,HCMV antiviral
C=Cc1ccc(CN2C(=O)N(c3cccc(Cl)c3)S(=O)(=O)c3ccccc32)cc1,·,-7.3%[46.1 µM],-11.3%,·,·,0.3
CCOC(=O)[C@]12Cc3ccccc3[C@H]1N(CCC(=O)OC)C(=O)c1ccccc12,·,·,?,·,·,-97.8*
CN1CCN(C(=O)CCN2C(=O)/C(=C/c3cccc(Br)c3)SC2=S)CC1,9.4%,-18.9%[46.1 µM],-13.7%,?,?,-16.7
COc1ccc(C(NC(=O)C(C)C)c2ccc3cccnc3c2O)cc1 (stereo not given),?,2.51µM*,?,?,2µM*,-99.2*
CCCCN1C(=O)C(CC(=O)NCC2CCCCC2)CC(C(=O)N(C)C)=C1C (stereo not given),·,·,-1.2%,·,·,-105.3*
c1ccc(COc2ccccc2CNC23CC4CC(CC(C4)C2)C3)cc1,-0.6%,?,-11.8%,?,?,-97.2*
COc1cccc(C2c3cc4c(cc3OC(NNC(N)=O)C2C)OCO4)c1O (stereo not given),·,?,-18.2%,?,-4.3%,-72.7*
Cc1ccccc1NC(=O)c1onc2c1CCCC2,-13.9%,?,3.6%,-17.3%,-9.3%,9.3
CN(C)Cc1c(C(C)(C)O)[nH]c2cc(F)ccc12,·,·,·,·,·,-6.8
CC(=O)Nc1ccc(NS(=O)(=O)c2ccc(-c3cnc(C4CC4)o3)cc2)cc1,6.7%,?,3.1%,?,?,0.0
NC(=O)c1cc([N+](=O)[O-])ccc1NCc1cccc(N)c1,2.1%,·,0.0%,·,-13.0%,44.6
COc1ccccc1N1CCN(C(=O)C2CCCN(S(=O)(=O)c3ccc4c(c3)CCCN4C(C)=O)C2)CC1 (stereo not given),-0.9%,?,28.2µM*,11.2µM*,10µM*,-88.6*!
COc1ccc(-c2cnnc(N/N=C/c3ccc(O)c(OC)c3)n2)cc1,14.9%,5.8µM*,-18.9%,?,?,?
CCOc1ccccc1N(CC(=O)NC1CCCCC1)S(=O)(=O)c1ccc(C)cc1,4.7%,?,15.1%,3.16µM*,-13.4%,-77.5*
CCCCn1c(NC(=O)c2ccco2)c(S(=O)(=O)c2ccc(C)cc2)c2nc3ccccc3nc21,-1.5%,-0.7%,-15.1%,-20.6%,-3.8%,1.3
COc1ccc(OC)c(-c2csc(NC(=O)COC(=O)C3CCC3)n2)c1,0.0%,·,-10.2%,·,?,-15.6
COc1ccc(OCC(=O)N2CCN(Cc3cc(=O)n4nc(-c5ccccc5C)sc4n3)CC2)cc1,·,-13.3%[46.1 µM],?,·,·,-20.4
CCCCCN1C(=O)c2ccccc2[C@@]2(C(=O)OCC)Cc3cc(OC)ccc3[C@@H]12,·,·,10µM*,·,·,-109.4*
CN(C)c1ccc(-c2noc(C3CCN(C(=O)Nc4ccc(Cl)cc4)CC3)n2)cc1,0.0%,-15.8%[46.1 µM],?,-1.3%[46.1 µM],?,18.3
COc1ccc(OC)c2sc(NC(=O)C3=COCCO3)nc12,0.4%,·,-19.6%,·,11.2µM*,17.8
CCCCOc1ccc(C(=O)NCC(=O)NCCOc2ccc(C)cc2)cc1,-0.1%[6.58 µM],·,13.1%,·,3.1%,0.0
